Data as given in PMC12214610.

How the values were obtained:
14-3-3 protein eta = 14-3-3 protein eta (UniProt Q04917)
Actin, cytoplasmic 2 = Actin, cytoplasmic 2 (UniProt P63261)
[1] = target: Rab11 family-interacting protein 1 (UniProt Q6WKZ4)
Annexin A4 = Annexin A4 (UniProt P09525)
[2] = target: Aspartate--tRNA ligase, cytoplasmic (UniProt P14868)
[3] = target: Autonomous glycyl radical cofactor (UniProt P68066)
Calreticulin = Calreticulin (UniProt P27797)
[4] = target: Casein kinase II subunit alpha (UniProt P68400)
Chaperone protein DnaK = Chaperone protein DnaK (UniProt P0A6Y8)
[5] = target: Charged multivesicular body protein 2b (UniProt Q9UQN3)
[6] = target: DNA-binding protein HU-beta (UniProt P0ACF4)
[7] = target: Dihydrolipoyl dehydrogenase (UniProt P0A9P0)
[8] = target: Pyruvate dehydrogenase E1 component (UniProt P0AFG8)
[9] = target: Dihydrolipoyllysine-residue succinyltransferase component of 2-oxoglutarate dehydrogenase complex (UniProt P0AFG6)
[10] = target: Endoplasmic reticulum chaperone BiP (UniProt P11021)
[11] = target: Peptidyl-prolyl cis-trans isomerase B (UniProt P23284)
[12] = target: Fatty acid oxidation complex subunit alpha (UniProt P21177)
[13] = target: Glutamate synthase [NADPH] small chain (UniProt P09832)
[14] = target: Glycine--tRNA ligase beta subunit (UniProt P00961)
[15] = target: Integration host factor subunit beta (UniProt P0A6Y1)
Myosin-9 = Myosin-9 (UniProt P35579)
[16] = target: Phenylalanine--tRNA ligase alpha subunit (UniProt P08312)
[17] = target: Succinate--CoA ligase [ADP-forming] subunit alpha (UniProt P0AGE9)
Transketolase 2 = Transketolase 2 (UniProt P33570)
[18] = target: Uncharacterized protein YqjD (UniProt P64581)
[19] = target: Unconventional myosin-XVIIIa (UniProt Q92614)

Sequence of Calreticulin (P27797 whole entry): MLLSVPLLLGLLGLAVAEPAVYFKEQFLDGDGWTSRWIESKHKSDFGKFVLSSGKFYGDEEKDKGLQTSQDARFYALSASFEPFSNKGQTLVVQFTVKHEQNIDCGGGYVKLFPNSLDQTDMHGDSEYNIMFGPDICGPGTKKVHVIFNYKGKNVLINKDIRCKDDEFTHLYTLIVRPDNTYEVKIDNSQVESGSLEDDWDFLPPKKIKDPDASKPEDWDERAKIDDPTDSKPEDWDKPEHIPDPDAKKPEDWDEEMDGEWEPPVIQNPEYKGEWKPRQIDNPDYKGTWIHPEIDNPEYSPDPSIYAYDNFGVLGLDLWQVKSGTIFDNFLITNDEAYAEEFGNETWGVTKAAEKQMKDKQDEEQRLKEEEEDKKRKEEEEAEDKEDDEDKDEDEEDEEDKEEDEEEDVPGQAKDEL
Sequence of Protein disulfide-isomerase, P07237 (P07237 whole entry): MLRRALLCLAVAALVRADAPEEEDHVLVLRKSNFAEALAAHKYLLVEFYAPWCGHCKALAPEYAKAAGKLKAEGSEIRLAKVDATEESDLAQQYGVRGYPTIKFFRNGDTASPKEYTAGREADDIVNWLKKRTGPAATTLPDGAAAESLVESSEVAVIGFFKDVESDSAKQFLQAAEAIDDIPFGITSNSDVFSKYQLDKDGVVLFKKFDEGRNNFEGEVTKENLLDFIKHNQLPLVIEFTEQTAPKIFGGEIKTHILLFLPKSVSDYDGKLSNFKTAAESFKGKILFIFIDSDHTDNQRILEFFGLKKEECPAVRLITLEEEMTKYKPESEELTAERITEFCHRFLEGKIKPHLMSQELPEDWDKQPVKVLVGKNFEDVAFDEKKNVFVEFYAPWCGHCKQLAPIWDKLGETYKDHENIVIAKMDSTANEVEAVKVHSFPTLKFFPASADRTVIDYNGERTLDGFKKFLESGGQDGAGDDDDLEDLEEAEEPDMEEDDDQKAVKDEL
Sequence of Pyruvate dehydrogenase E1 component (P0AFG8 whole entry): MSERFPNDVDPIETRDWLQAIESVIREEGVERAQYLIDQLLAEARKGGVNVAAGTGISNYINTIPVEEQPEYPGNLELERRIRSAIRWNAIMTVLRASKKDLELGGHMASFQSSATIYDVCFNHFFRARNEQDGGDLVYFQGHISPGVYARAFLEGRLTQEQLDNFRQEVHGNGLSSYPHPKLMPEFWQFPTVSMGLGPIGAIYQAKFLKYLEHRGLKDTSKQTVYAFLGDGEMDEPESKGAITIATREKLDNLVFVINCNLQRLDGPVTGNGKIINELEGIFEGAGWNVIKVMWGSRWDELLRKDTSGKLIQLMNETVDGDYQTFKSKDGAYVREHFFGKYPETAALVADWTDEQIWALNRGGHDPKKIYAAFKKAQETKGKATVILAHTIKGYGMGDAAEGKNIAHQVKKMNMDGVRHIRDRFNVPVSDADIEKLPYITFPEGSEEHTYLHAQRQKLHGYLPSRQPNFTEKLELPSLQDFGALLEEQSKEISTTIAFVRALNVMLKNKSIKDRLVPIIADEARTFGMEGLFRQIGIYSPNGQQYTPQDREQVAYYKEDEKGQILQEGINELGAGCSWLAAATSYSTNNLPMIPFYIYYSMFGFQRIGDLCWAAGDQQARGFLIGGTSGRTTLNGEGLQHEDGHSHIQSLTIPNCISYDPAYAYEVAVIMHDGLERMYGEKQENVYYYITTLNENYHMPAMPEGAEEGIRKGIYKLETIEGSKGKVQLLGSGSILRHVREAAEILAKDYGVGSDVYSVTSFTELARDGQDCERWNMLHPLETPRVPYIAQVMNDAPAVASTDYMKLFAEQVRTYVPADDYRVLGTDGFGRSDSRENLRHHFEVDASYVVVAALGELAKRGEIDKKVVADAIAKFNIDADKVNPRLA
Sequence of Dihydrolipoyllysine-residue succinyltransferase component of 2-oxoglutarate dehydrogenase complex (P0AFG6 whole entry, one chain of several): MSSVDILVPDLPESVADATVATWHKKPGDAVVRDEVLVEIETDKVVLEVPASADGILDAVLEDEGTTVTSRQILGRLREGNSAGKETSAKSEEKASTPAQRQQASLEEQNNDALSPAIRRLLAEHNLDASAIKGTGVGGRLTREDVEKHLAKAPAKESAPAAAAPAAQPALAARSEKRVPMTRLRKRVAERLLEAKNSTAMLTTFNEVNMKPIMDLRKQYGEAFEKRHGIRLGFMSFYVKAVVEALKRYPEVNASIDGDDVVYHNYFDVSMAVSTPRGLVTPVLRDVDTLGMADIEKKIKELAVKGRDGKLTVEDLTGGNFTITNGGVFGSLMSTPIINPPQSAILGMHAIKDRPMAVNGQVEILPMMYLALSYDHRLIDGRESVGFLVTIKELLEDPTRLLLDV
Sequence of Charged multivesicular body protein 2b (Q9UQN3 whole entry): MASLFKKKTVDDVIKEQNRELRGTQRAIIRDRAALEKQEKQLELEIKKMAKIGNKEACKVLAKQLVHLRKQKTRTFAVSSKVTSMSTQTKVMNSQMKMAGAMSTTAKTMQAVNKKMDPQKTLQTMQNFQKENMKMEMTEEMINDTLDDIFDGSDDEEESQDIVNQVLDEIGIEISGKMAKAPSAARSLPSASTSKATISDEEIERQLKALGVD
Sequence of Succinate--CoA ligase [ADP-forming] subunit alpha (P0AGE9 whole entry): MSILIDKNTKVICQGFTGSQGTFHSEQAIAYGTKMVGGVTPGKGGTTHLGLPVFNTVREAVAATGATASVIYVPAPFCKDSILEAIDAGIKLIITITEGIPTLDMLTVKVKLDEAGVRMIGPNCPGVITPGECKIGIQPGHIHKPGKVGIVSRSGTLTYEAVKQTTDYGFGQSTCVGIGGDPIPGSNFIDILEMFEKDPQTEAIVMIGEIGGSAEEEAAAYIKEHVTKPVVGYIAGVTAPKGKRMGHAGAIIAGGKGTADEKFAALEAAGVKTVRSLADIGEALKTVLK
Sequence of Myosin-9 (P35579 whole entry): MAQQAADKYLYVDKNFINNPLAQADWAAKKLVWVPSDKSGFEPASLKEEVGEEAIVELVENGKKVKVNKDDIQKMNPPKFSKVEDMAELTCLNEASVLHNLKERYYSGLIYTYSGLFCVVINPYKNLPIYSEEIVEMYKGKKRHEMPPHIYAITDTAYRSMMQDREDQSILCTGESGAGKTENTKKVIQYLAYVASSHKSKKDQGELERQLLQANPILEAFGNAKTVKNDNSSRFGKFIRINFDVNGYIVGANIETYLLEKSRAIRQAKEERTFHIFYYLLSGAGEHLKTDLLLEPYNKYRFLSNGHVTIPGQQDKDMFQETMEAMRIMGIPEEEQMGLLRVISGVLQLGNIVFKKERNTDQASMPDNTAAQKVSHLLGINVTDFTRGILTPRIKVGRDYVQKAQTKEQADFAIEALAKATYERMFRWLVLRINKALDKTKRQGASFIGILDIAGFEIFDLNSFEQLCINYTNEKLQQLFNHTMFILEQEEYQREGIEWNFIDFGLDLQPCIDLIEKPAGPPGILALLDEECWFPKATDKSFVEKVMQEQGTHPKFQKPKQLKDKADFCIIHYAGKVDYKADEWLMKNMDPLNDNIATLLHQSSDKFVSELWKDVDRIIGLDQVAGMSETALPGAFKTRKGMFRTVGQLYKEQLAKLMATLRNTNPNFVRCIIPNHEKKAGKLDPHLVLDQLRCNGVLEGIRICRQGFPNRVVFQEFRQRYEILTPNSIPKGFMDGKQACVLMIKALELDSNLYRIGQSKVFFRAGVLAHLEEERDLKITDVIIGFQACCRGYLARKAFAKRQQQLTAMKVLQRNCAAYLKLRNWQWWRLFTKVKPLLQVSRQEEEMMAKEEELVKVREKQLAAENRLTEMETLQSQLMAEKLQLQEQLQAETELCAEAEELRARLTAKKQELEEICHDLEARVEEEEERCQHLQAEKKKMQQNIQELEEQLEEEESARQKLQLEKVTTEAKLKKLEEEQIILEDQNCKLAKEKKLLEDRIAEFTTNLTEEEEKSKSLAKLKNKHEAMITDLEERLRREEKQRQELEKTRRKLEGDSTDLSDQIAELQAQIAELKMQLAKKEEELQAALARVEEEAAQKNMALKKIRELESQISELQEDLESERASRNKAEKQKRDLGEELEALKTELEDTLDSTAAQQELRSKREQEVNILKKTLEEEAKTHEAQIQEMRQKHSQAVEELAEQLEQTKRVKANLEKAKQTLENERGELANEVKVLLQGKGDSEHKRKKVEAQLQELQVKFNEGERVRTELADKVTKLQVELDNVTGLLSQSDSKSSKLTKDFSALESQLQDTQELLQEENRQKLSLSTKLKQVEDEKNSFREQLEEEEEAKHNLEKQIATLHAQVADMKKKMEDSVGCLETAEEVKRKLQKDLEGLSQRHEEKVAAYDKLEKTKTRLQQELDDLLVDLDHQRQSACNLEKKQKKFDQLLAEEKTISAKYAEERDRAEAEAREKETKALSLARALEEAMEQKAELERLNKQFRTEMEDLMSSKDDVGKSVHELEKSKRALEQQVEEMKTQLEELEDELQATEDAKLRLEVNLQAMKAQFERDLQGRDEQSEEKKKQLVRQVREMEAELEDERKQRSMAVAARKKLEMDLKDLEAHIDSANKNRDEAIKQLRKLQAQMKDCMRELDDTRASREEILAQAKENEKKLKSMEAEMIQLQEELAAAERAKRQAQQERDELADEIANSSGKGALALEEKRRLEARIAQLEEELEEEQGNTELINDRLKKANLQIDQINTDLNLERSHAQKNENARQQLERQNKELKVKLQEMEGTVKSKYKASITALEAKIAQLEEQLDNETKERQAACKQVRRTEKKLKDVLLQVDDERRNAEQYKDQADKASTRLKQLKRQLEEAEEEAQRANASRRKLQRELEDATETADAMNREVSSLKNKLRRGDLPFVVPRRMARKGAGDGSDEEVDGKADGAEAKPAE
Sequence of Peptidyl-prolyl cis-trans isomerase B, P23284 (P23284 whole entry): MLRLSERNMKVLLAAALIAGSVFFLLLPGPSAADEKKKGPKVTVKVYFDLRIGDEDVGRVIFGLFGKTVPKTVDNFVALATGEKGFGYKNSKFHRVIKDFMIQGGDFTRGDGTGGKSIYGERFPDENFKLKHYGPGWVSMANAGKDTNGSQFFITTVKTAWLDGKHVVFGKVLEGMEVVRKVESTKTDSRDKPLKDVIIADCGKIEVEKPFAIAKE
Sequence of Peptidyl-prolyl cis-trans isomerase B (P23284 whole entry): as above

14-3-3 protein epsilon, P62258
listed as a hit (14-3-3 protein eta): yes

Heat shock protein HSP 90-beta, P08238
listed as a hit (Actin, cytoplasmic 2): yes

Ras-related protein Rab-11B, Q15907
listed as a hit [1]: yes

Annexin A6, P08133
listed as a hit (Annexin A4): yes

Eukaryotic translation elongation factor 1 epsilon-1, O43324
listed as a hit [2]: yes

Formate acetyltransferase 1, P09373
listed as a hit [3]: yes

Peptidyl-prolyl cis-trans isomerase B, P23284
listed as a hit (Calreticulin): yes

Protein disulfide-isomerase A4, P13667
listed as a hit (Calreticulin): yes

Casein kinase II subunit beta, P67870
listed as a hit [4]: yes

Protein GrpE, P09372
listed as a hit (Chaperone protein DnaK): yes

Charged multivesicular body protein 1b, Q7LBR1
listed as a hit [5]: yes

DNA-binding protein HU-alpha, P0ACF0
listed as a hit [6]: yes

Dihydrolipoyllysine-residue acetyltransferase component of pyruvate dehydrogenase complex, P06959
listed as a hit [7]: yes | listed as a hit [8]: yes

Dihydrolipoyl dehydrogenase, P0A9P0
listed as a hit [9]: yes | listed as a hit [8]: yes

2-oxoglutarate dehydrogenase E1 component, P0AFG3
listed as a hit [9]: yes

Protein disulfide-isomerase, P07237
listed as a hit [10]: yes | listed as a hit [11]: yes

3-ketoacyl-CoA thiolase FadA, P21151
listed as a hit [12]: yes

Glutamate synthase [NADPH] large chain, P09831
listed as a hit [13]: yes

Glycine--tRNA ligase alpha subunit, P00960
listed as a hit [14]: yes

Integration host factor subunit alpha, P0A6X7
listed as a hit [15]: yes

Myosin regulatory light polypeptide 9, P24844
listed as a hit (Myosin-9): yes

Phenylalanine--tRNA ligase beta subunit, P07395
listed as a hit [16]: yes

Succinate--CoA ligase [ADP-forming] subunit beta, P0A836
listed as a hit [17]: yes

Transketolase 1, P27302
listed as a hit (Transketolase 2): yes

Protein ElaB, P0AEH5
listed as a hit [18]: yes

Myosin-9, P35579
listed as a hit [19]: yes
